# Inconclusive results are not listed. A number with no mark means an inactive call. Calls of active or inactive are those of the source. Unless noted, calls follow the shape of the dose curve; as a rule, active = well fitted cell-killing curve with a large enough effect in the repeat runs; inconclusive = weak or mixed curves, or effect the other way; inactive = no such curve, though single readings can be large or run the other way.
# Target: Peroxisome proliferator-activated receptor gamma (Homo sapiens) (UniProt P37231)
# Sequence (P37231 whole entry, looked up): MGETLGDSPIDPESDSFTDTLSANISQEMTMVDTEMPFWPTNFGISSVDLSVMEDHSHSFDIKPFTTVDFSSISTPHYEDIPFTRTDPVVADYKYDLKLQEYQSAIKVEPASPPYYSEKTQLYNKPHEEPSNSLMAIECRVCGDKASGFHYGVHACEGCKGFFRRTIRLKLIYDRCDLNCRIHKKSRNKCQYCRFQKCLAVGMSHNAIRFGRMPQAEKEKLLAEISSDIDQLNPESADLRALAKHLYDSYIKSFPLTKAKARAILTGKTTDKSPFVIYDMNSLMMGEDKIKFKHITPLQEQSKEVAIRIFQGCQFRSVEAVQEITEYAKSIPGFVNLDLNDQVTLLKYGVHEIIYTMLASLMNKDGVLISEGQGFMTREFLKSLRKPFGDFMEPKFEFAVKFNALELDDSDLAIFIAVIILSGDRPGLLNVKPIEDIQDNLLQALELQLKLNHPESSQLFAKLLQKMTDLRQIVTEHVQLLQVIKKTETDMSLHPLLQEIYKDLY
# Assay: qHTS assay to identify small molecule agonists of the peroxisome proliferator-activated receptor gamma (PPARg) signaling pathway (AID 743094; active = well fitted activation curve with a large enough effect in the signal ratio in the repeat runs, not every such curve was filed as active; the % refers to the signal ratio)
# Settings: HEK293H PPARg-UAS-bla, beta-lactamase FRET ratio, 17 h; series mostly up to 57 µM; activation: at the top concentration
# How it was run: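 Cells from the PPARg UAS-bla HEK293H line are plated and incubated 5 h at 37C. Compounds in DMSO are pinned in and left 17 h at 37C. LiveBLAzer B/G substrate is then added for 1 h at room temperature before fluorescence is measured.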
# % is scaled to controls: 0 for no effect and ±100 for the full control effect.
row,Structure (SMILES),activation
1,OCC(Br)CBr (stereo not given),-1.07% [at 78.9 µM]
2,CC(C)N(C(=O)SC/C(Cl)=C/Cl)C(C)C,-0.0287% [at 78.9 µM]
3,COc1ccc2c(c1OC)C(=O)O[C@@H]2[C@H]1c2cc3c(cc2CCN1C)OCO3,-0.0216%
4,ClSC(Cl)(Cl)Cl,-2.65%
5,CCN(CC)C(=O)N[C@@H]1C=C2c3cccc4[nH]cc(c34)C[C@@H]2N(C)C1,-5.26%
6,CCCCCON=O,-10.9% [at 78.9 µM]
7,O=C(N[C@H]1N=C(c2ccccc2F)c2cccc3c2N(CC3)C1=O)c1cc2ccccc2[nH]1,3.5%
8,[O-][Cl+3]([O-])([O-])O,4.05% [at 78.9 µM]
9,CCC1(CC)C(=O)N=C(O)NC1=O,-0.307%
10,O=c1c2ccccc2c(=O)c2c1cc(Cl)c1[nH]c3c([nH]c12)c(Cl)cc1c(=O)c2ccccc2c(=O)c13,0.495%
11,CNC(C)(C)Cc1ccccc1,-1.03% [at 26.2 µM]
12,O=P(Cl)(Cl)Cl,-0.034% [at 78.9 µM]
13,c1cc[n+]2c(c1)-c1cccc[n+]1CC2,2.14%
14,CN1[C@@H]2CC[C@H]1CC(O)C2 (stereo not given in full),-0.44% [at 78.9 µM]

# Target: Peroxisome proliferator-activated receptor gamma (Homo sapiens) (UniProt P37231)
# Assay: qHTS assay to identify small molecule antagonists of the peroxisome proliferator-activated receptor gamma (PPARg) signaling pathway (AID 743191; calls by dose curve; also: nearly all actives have a fitted effect of over 30% in size; also: potency is read from the fitted curve at half-maximal effect)
# Settings: HEK293H PPARg-UAS-bla, beta-lactamase ratio, antagonist, 17 h; series mostly up to 62.6 µM; ratio activity, negative = inhibition: at the top concentration
# How it was run: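 GeneBLAzer PPARg UAS-bla HEK293H cells, 5 h post-plating, exposed to compounds 17 h at 37C. LiveBLAzer B/G FRET substrate added for 1 h at room temperature; beta-lactamase reporter read by fluorescence intensity.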
Structure (SMILES),"ratio activity, negative = inhibition",Potency
O=C(NC(=O)c1ccccc1Cl)Nc1ccc(OC(F)(F)F)cc1,13.5%,–
Cc1ccccc1OP(=O)(Oc1ccccc1C)Oc1ccccc1C,-11.7% [at 81.1 µM],–
C=CCBr,0.667% [at 81.1 µM],–
C=CC(=C)C,10.2%,–
CCC1COC(Cn2cncn2)(c2ccc(Cl)cc2Cl)O1 (stereo not given),13.5%,–
CC(C)=CCN1CC[C@@]2(C)c3cc(O)ccc3C[C@@H]1[C@@H]2C,-0.765% [at 81.1 µM],–
CCOP(=O)(Sc1ccccc1)Sc1ccccc1,–,54.9 µM (active)
Brc1ccc(Oc2ccc(Br)cc2Br)c(Br)c1,-11.1%,–
CCN(CC)CCN1C(=O)CN=C(c2ccccc2F)c2cc(Cl)ccc21,1.09%,–
C=CCOC(=O)c1ccccc1N,7.06% [at 81.1 µM],–
c1ccc2nc(N3CCNCC3)ccc2c1,0.222%,–
O=[N+]([O-])c1ccccc1-c1ccccc1,18.5%,–
Nc1nc(N)nc(Cl)n1,16.6%,–
CCCCN(CCCC)C(=S)[S-].CCCCN(CCCC)C(=S)[S-].[Ni+2],-19.1%,–
CNC(=O)O/N=C(\C)C(C)S(C)(=O)=O (stereo not given),-2.12% [at 765 µM],–
OCC(Br)CBr (stereo not given),8.55% [at 81.1 µM],–
COc1ccc2c(c1OC)C(=O)O[C@@H]2[C@H]1c2cc3c(cc2CCN1C)OCO3,-0.783%,–
ClSC(Cl)(Cl)Cl,6.62%,–
CCN(CC)C(=O)N[C@@H]1C=C2c3cccc4[nH]cc(c34)C[C@@H]2N(C)C1,-3.8%,–
CCCCCON=O,1.01% [at 81.1 µM],–
[O-][Cl+3]([O-])([O-])O,-5.57% [at 81.1 µM],–
CCC1(CC)C(=O)N=C(O)NC1=O,2.32%,–
O=c1c2ccccc2c(=O)c2c1cc(Cl)c1[nH]c3c([nH]c12)c(Cl)cc1c(=O)c2ccccc2c(=O)c13,-14.3%,–
CNC(C)(C)Cc1ccccc1,9.25%,–
O=P(Cl)(Cl)Cl,18% [at 81.1 µM],–
c1cc[n+]2c(c1)-c1cccc[n+]1CC2,16.7%,–
CN1[C@@H]2CC[C@H]1CC(O)C2 (stereo not given in full),-8.04% [at 81.1 µM],–

# Tested on: not listed separately
# Assay: qHTS assay to identify small molecule antagonists of the peroxisome proliferator-activated receptor gamma (PPARg) signaling pathway - cell viability counter screen (AID 743194); also: nearly all actives have a fitted effect of over 55% in size; also: potency is read from the fitted curve at half-maximal effect
# Settings: PPARg-bla HEK293H viability, CellTiter-Glo luminescence, 17 h; Potency: co-treated with 50 nM rosiglitazone unless noted; series mostly up to 62.6 µM; activity change, negative = cytotoxicity: at the top concentration
# How it was run: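 Cytotoxicity counter screen in PPARg-bla HEK293H cells, same wells as reporter assay. Compounds plus 50 nM rosiglitazone (final) for 17 h at 37 C, then viability read by CellTiter-Glo luminescence.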
Structure (SMILES),"activity change, negative = cytotoxicity",Potency
O=C(NC(=O)c1ccccc1Cl)Nc1ccc(OC(F)(F)F)cc1,0.0345%,–
C[N+]1(C)[C@@H]2CC[C@H]1CC(OC(=O)C(CO)c1ccccc1)C2 (stereo not given in full),25.7%,–
CN1CCc2cc(Cl)c(O)cc2[C@H]2c3ccccc3CC[C@@H]21,-22.8%,–
C=CCBr,"-6.88% [at 81.1 µM, co-treated with 50 nM rosiglitazone]",–
C=CC(=C)C,9.27%,–
CCC1COC(Cn2cncn2)(c2ccc(Cl)cc2Cl)O1 (stereo not given),-3.52%,–
CCOP(=O)(Sc1ccccc1)Sc1ccccc1,-21.6%,–
CCC[CH2][Sn]([CH2]CCC)([CH2]CCC)[O][Sn]([CH2]CCC)([CH2]CCC)[CH2]CCC,–,0.427 µM (active)
COCCC#N,6.05%,–
Brc1ccc(Oc2ccc(Br)cc2Br)c(Br)c1,-26.8%,–
Oc1ccc([C@H]2CNCc3c2ccc(O)c3O)cc1O,-6.1%,–
c1ccc2nc(N3CCNCC3)ccc2c1,-15.9%,–
N#Cc1c[nH]cc1-c1cccc2c1OC(F)(F)O2,1.06%,–
Nc1nc(N)nc(Cl)n1,6.05%,–
CCCCN(CCCC)C(=S)[S-].CCCCN(CCCC)C(=S)[S-].[Ni+2],-1.07%,–
CNC(=O)O/N=C(\C)C(C)S(C)(=O)=O (stereo not given),"5.53% [at 765 µM, co-treated with 50 nM rosiglitazone]",–
COP(=S)(NC(C)C)Oc1ccc(C)cc1[N+](=O)[O-] (stereo not given),3.74%,–
OCC(Br)CBr (stereo not given),"7.13% [at 81.1 µM, co-treated with 50 nM rosiglitazone]",–
CC(C)N(C(=O)SC/C(Cl)=C/Cl)C(C)C,"3.72% [at 81.1 µM, co-treated with 50 nM rosiglitazone]",–
ClSC(Cl)(Cl)Cl,2.28%,–
CCN(CC)C(=O)N[C@@H]1C=C2c3cccc4[nH]cc(c34)C[C@@H]2N(C)C1,-1.01% [at 62.6 µM],–
O=C(N[C@H]1N=C(c2ccccc2F)c2cccc3c2N(CC3)C1=O)c1cc2ccccc2[nH]1,1.29%,–
[O-][Cl+3]([O-])([O-])O,"2.63% [at 81.1 µM, co-treated with 50 nM rosiglitazone]",–
CCC1(CC)C(=O)N=C(O)NC1=O,4.3% [at 62.6 µM],–
O=c1c2ccccc2c(=O)c2c1cc(Cl)c1[nH]c3c([nH]c12)c(Cl)cc1c(=O)c2ccccc2c(=O)c13,0.549%,–
CNC(C)(C)Cc1ccccc1,5.18% [at 62.6 µM],–
O=P(Cl)(Cl)Cl,-6.15% [at 81.1 µM],–
c1cc[n+]2c(c1)-c1cccc[n+]1CC2,12.2%,–
CN1[C@@H]2CC[C@H]1CC(O)C2 (stereo not given in full),"5.16% [at 81.1 µM, co-treated with 50 nM rosiglitazone]",–

# Tested on: not listed separately
# Assay: qHTS assay for small molecule agonists of the antioxidant response element (ARE) signaling pathway (AID 743202; active = well fitted activation curve with a large enough effect in the signal ratio in the repeat runs, not every such curve was filed as active; the % refers to the signal ratio; also: potency is read from the fitted curve at half-maximal effect)
# Settings: HepG2 ARE-bla reporter, beta-lactamase FRET, 16 h; series mostly up to 73.3 µM; activation: at the top concentration
# How it was run: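 HepG2 ARE-bla cells; 16 h treatment at 37 C; FRET-based beta-lactamase fluorescence read after 2 h substrate incubation at room temperature.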
Structure (SMILES),activation,Potency
CN1CCc2cc(Cl)c(O)cc2[C@H]2c3ccccc3CC[C@@H]21,-1.25%,–
C=CCBr,-12.9% [at 94.8 µM],–
C=CC(=C)C,-6.3%,–
CC(C)=CCN1CC[C@@]2(C)c3cc(O)ccc3C[C@@H]1[C@@H]2C,-7.84%,–
COCCC#N,-13.3%,–
Brc1ccc(Oc2ccc(Br)cc2Br)c(Br)c1,3.15%,–
C=CCOC(=O)c1ccccc1N,14.2% [at 94.8 µM],–
N#Cc1c[nH]cc1-c1cccc2c1OC(F)(F)O2,-7.02%,–
O=[N+]([O-])c1ccccc1-c1ccccc1,-6.52%,–
Nc1nc(N)nc(Cl)n1,4.56%,–
CCCCN(CCCC)C(=S)[S-].CCCCN(CCCC)C(=S)[S-].[Ni+2],12.9%,–
CNC(=O)O/N=C(\C)C(C)S(C)(=O)=O (stereo not given),12.3% [at 920 µM],–
COP(=S)(NC(C)C)Oc1ccc(C)cc1[N+](=O)[O-] (stereo not given),1.05%,–
OCC(Br)CBr (stereo not given),-2.39% [at 94.8 µM],–
CC(C)N(C(=O)SC/C(Cl)=C/Cl)C(C)C,-4.64% [at 94.8 µM],–
COc1ccc2c(c1OC)C(=O)O[C@@H]2[C@H]1c2cc3c(cc2CCN1C)OCO3,6.84%,–
ClSC(Cl)(Cl)Cl,-10.1%,–
CCN(CC)C(=O)N[C@@H]1C=C2c3cccc4[nH]cc(c34)C[C@@H]2N(C)C1,-0.0639%,–
CCCCCON=O,-7.8% [at 94.8 µM],–
[O-][Cl+3]([O-])([O-])O,-15.2% [at 94.8 µM],–
O=c1c2ccccc2c(=O)c2c1cc(Cl)c1[nH]c3c([nH]c12)c(Cl)cc1c(=O)c2ccccc2c(=O)c13,-0.0661%,–
CNC(C)(C)Cc1ccccc1,-0.308%,–
O=P(Cl)(Cl)Cl,-3.3% [at 94.8 µM],–
c1cc[n+]2c(c1)-c1cccc[n+]1CC2,–,10.6 µM (active)
CN1[C@@H]2CC[C@H]1CC(O)C2 (stereo not given in full),9.79% [at 94.8 µM],–

# From PubChem BioAssay (Tox21)
